The subject of one assay is T1, NIM1.
T1 construct: gene MGC42105

The subject of the next assay is T2, NIK.
T2 construct: gene MAP3K14

The structures appear in SMILES notation. Some results are limits rather than exact numbers.

The term Kd denotes a measure of binding affinity in units of concentration. A high value points to weaker binding.
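Note: kd values determined as follow-up on hits from a single-replicate KINOMEscan panel screen.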

The molecule `COc1cc(Nc2ccnc3ccc(C(F)(F)F)cc23)cc(OC)c1OC` [GW577382] had a Kd in the assay on NIM1 of more than 10 µM.
`COc1ccc(-c2cc3c(C)nc(N)nc3n([C@H]3CC[C@H](O)CC3)c2=O)cn1` showed a Kd in the assay with MYLK of more than 10 µM.
In the assay on NIK, `COC(=O)c1c(-c2ccccc2)c2cc(C)ccc2c(=O)n1Cc1ccccc1` came in with a Kd of more than 10 µM.
For `COc1cc2nccc(Nc3ccc(OCc4ccc(NC(C)=O)cc4)cc3)c2cc1OC.Cl` [GW440135], the Kd in the assay with NEK7 and in the assay on NEK9 was more than 10 µM throughout.
Regarding `COc1cccc(C2=C(N(C)c3ccccc3)C(=O)NC2=O)c1` [SB-334865], the Kd in the assay with NIK is more than 10 µM.
For the molecule `OCCCNc1nccc(-c2c(-c3cccc(C(F)(F)F)c3)nn3cc(C(F)(F)F)ccc23)n1` [GW630813], binding in the assay on NLK was characterised by a dissociation constant (Kd) of 0.23 µM.
Molecule `Cc1c(Cn2c(C)nn3c(=O)cc(N4CCO[C@H](C)C4)nc23)cccc1C(F)(F)F` [GSK2373690] displayed a Kd in the assay on MYLK4 of more than 10 µM.
Regarding `Nc1ncnc2c1ncn2-c1ccc(Cl)cc1` [AH2635], the Kd with NIK was more than 10 µM.
As to `CCc1nc(-c2cccc(C)c2)c(-c2ccncc2)s1`, the Kd in the assay with NLK is 0.18 µM.
The molecule `COc1cc(Nc2nccc(N3CCC(NC(=O)C(C)c4ccc(Cl)cc4)C3)n2)cc(OC)c1OC` (stereo not drawn) [GSK1379757] displayed a Kd in the assay on NEK5 of 0.74 µM.
Regarding `Nc1n[nH]c2nnc(-c3ccccc3)c(-c3ccccc3)c12` [GW554060], the Kd in the assay on NIK is more than 10 µM.
In the assay on MYO3A, `CCc1ccc(-c2ccc3c(c2)-c2nn(C)cc2S(=O)(=O)N3C)cc1` showed a Kd of more than 10 µM.
On to `COC(=O)c1c(-c2ccccc2)c2cc(Br)ccc2c(=O)n1Cc1ccc(NC(=O)CCC(=O)O)cc1`, for which, in the assay on MYO3A, the Kd is more than 10 µM.
As to `Cc1ccc(-c2ccc3c(ccc4sc5c(c43)NC[C@@H](C)N=C5N(C)C)n2)cn1`, in the assay on MYLK4, the Kd is more than 10 µM.
Turning to `COc1cc(Nc2nccc(N3CCC(NC(=O)C4COc5ccccc5O4)C3)n2)cc(OC)c1OC` (stereo not drawn) [GSK1379761], the Kd in the assay on NEK5 turned out to be 0.37 µM.
As for `O=C1NC(=O)C(c2ccccc2)=C1Nc1cccc(O)c1` [SB-390534], the Kd in the assay on NIM1 was more than 10 µM.
In the assay on NEK10, `CCCC(=O)Nc1n[nH]c2ncc(-c3cccc4ccccc34)cc12` [SB-642057] showed a Kd of more than 10 µM.

For the origin of these results see publication PMC5540273 (PLoS ONE, 2017).
